Laboratory results published in PubChem BioAssay (EPA / NIEHS).
More than one record can exist for a structure, and the calls need not agree. Calls of active or inactive are those of the source. The calls were made as follows: active = hit-call score of the fitted dose curve at least 0.9, where 1 is the maximum; inactive = score below 0.9.

Assay: CCTE_Shafer_MEA_dev_network_spike_number: CCTE's Neural Network Formation Assay for Number of Network Spikes, Shafer Lab (AID 2284048);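 also: synchronized bursts across electrodes counted on days 5 7 9 12 and integrated as AUC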;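 as to AC50: fit as a loss of signal meaning fewer network spikes than DMSO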
Description: CCTE_Shafer_MEA_dev assay is conducted using Axion Biosystems 48 well microelectrode array (MEA) plates and Maestro recording system. Each well of the MEA plate contains a grid of 16 microelectrodes embedded in the culture surface. Electrically active cells, such as neurons, can be cultured over the electrodes, and electrical activity in these cells can be recorded extracellularly. The spontaneous firing of neurons is captured from each electrode on a microsecond timescale providing both temporally and spatially precise data. […] The CCTE_Shafer_MEA_dev assay uses primary cultures of rat cortical neurons. Recordings are made on days post-plating 5, 7, 9 and 12. As these cultures mature over time, neural networks develop functional activity and form cohesive networks in which electrical activity can be highly coordinated. CCTE_Shafer_MEA_dev_network_spike_number is 1 of 19 assay components of the CCTE_Shafer_MEA_dev assay. It measures the number of network spikes (temporally-clustered groups of action potential firing across multiple electrodes) during a recording in a microelectrode array (MEA) using Axion Biosystems Maestro 768 channel amplifier with the AxIS adaptive spike detector. To collapse across multiple recordings made on days post-plating 5, 7, 9 and 12, the trapezoidal area-under-the-curve of the component is calculated.Data from the assay component CCTE_Shafer_MEA_dev_network_spike_number was analyzed into 1 assay endpoint. This assay endpoint, CCTE_Shafer_MEA_dev_network_spike_number, was analyzed in the negative analysis fitting direction relative to DMSO as the negative control and baseline of activity. Using a type of functional reporter, gain or loss-of-signal activity can be used to understand electrical activity.
On the day prior to culture, each well was coated thoroughly with 150 uL of 0.05% polyethyleneimine (PEI, Sigma Cat P3143) in 50 mM HEPES (Sigma Cat H7523) at a pH of 8. The plate was incubated at 37C for one hour. PEI was rinsed out with 500 uL of sterile water three times. Plates were stored at 4C until the day of culture. This culture was plated at a seeding density of 1.5 x 10^5 cells/well on a 48-well MEA plate, prepared as described above. Cells were administered via a 25 uL media/laminin ([…]; Sigma Cat L2020-1MG) drop directly onto the microelectrode array, as adding the cells with the laminin results in better attachment than pre-coating with laminin. After 2 hours, an additional 475 uL of cortical media was added and the cells returned to the incubator. Exposure starts at day 0 of plating and is continued over twelve days of network development until the experiment is terminated. Cells are fed with fresh medium on DIV 5 and 9, following the recordings on those days. The entire volume of media in the well is exchanged and any vehicle or compound treatment is renewed. Complete details are found in OP-NHEERL/ISTD/SBB/TJS/2015-03-r0 (available on request, email shafer.tim@epa.gov). Measurement of the electrical activity is non-invasive, and recordings can be made from the same plate over multiple different days of the culture. In cortical neurons, this allows for the measurement of extracellular action potentials over the period during which networks form in the MEA plate.

SMILES	outcome	AC50
C=C(C)C(=O)OCCC(F)(F)C(F)(F)C(F)(F)C(F)(F)C(F)(F)C(F)(F)F	inactive	
c1ccc2c(c1)ccc1ccccc12	inactive	
CC#C[C@]1(O)CC[C@H]2[C@@H]3CCC4=CC(=O)CCC4=C3[C@@H](c3ccc(N(C)C)cc3)C[C@@]21C	inactive	8.75 µM (active)
c1ccc2c(c1)Cc1ccccc1-2	inactive	
c1ccc2cc3c(ccc4ccccc43)cc2c1	inactive	
OCCC(F)(F)C(F)(F)C(F)(F)C(F)(F)C(F)(F)C(F)(F)F	inactive	
OCCC(F)(F)C(F)(F)C(F)(F)C(F)(F)C(F)(F)C(F)(F)C(F)(F)C(F)(F)F	inactive	
CN1CCC[C@H]1c1cccnc1	inactive	
CC(O)CO (stereo unspecified)	inactive	
CC1=C(/C=C/C(C)=C/C=C/C(C)=C/C(=O)O)C(C)(C)CCC1		7.99 µM (active)
